Rows were chosen to be rich in hits. Some 21% of all compounds tested hit in one or more screens of this group.
Pf growth 96h: Primary qHTS for delayed death inhibitors of the malarial parasite plastid, 96 hour incubation. Potency, µM (top dose mostly 28.7 µM), actives largely listed as inhibitors. P. falciparum luciferase reporter growth, 96 h. 6.9% of 320,000 active
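Luminescence readout: decreased luciferase signal marks inhibited growth of reporter-expressing P. falciparum in infected red cells (2% hematocrit, 0.05% parasitemia final), exposed to compound two generations (96 h, 37 C, 5% CO2).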
FBPA Giardia inh: qHTS Assay for Inhibitors of Fructose-1,6-bisphosphate Aldolase from Giardia Lamblia; purified Giardia FBPA; Potency, µM (highest dose often 59.6 µM), most hits filed as inhibitors; 0.71% of 290,000 active; further: nearly all actives have a fitted effect of over 55% in size
Target sequence (A8B2U2 whole entry, looked up): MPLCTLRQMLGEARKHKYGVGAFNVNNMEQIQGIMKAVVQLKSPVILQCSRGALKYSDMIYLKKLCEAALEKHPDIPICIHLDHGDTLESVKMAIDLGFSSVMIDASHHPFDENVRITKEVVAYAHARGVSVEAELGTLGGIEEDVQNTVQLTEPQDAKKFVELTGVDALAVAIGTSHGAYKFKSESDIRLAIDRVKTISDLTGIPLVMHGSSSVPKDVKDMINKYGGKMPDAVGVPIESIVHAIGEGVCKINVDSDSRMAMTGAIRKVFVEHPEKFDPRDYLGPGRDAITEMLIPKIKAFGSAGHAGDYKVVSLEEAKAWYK
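40 nM FBPA preincubated 10 min at RT with compound (up to 57.5 uM final), then substrate plus GAPDH/TPI/NAD/arsenate coupling and diaphorase/resazurin added. Fluorescence read after 20 min at RT, 525/598 nm.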
NS1 function inh: qHTS Assay for Inhibitors of Influenza NS1 Protein Function; Potency, µM (titrated, usually from 46.1 µM); 0.4% of 270,000 active; AID 2326, 2010; calls by dose curve; further: actives are rising curves; nearly all actives have a fitted effect of over 50% in size
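Read-out: OD600 growth recovery of NS1-expressing budding yeast. Cells grown overnight at 30C in -URA glucose medium, washed, resuspended and diluted 1:100 in 2% galactose assay medium, pH 6.0. Same strain lacking NS1 served as positive control.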
Pf growth 48h: Primary qHTS for delayed death inhibitors of the malarial parasite plastid, 48 hour incubation | P. falciparum luciferase growth in erythrocytes, 48 h | Potency, µM (series often up to 28.7 µM), actives largely listed as inhibitors | 5.9% of 310,000 active
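Here the parasites carry a stable luciferase gene and grow inside erythrocytes in Albumax-based RPMI medium with compound for one erythrocytic cycle. Activity is scored as loss of luminescent signal.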
Cycloheximide cs: Cycloheximide Counterscreen for Small Molecule Inhibitors of Shiga Toxin; cell reporter, cycloheximide protein synthesis inhibition counterscreen; max response, %; 12% of 300,000 active; in the data active means max response mostly above about 13%, no sharp cut-off; inactive means mostly below about 14%; further: read at 38.3 µM for the half of the compounds with a filed dose
Shiga inhibitor: A qHTS for Small Molecule Inhibitors of Shiga Toxin; Vero cells, Shiga toxin protein synthesis inhibition reporter; inhibition, % at 38.7 µM; 9.2% of 290,000 active; in the data active means inhibition mostly above about 28%, no sharp cut-off; inactive means mostly below about 43%
Large screens that a line does not name were inactive. Unless noted, the call rests on the fitted dose curve; in most records, active means well fitted curve in the direction sought with a large enough effect; inconclusive means small, poorly fitted or top-dose-only effect, or another doubt; inactive means no such curve, though single readings can be large; an effect the other way counts as inactive or inconclusive.

COc1ccc(CNc2oc(COc3ccccc3Cl)nc2C#N)cc1	Pf growth 96h 1.47µM (no result: Pf growth 48h)
OCCSc1nncn1/N=C/c1c[nH]c2ccccc12	none
COc1cc2nc(CN(C)Cc3ccc(OC)c(OC)c3OC)[nH]c(=O)c2cc1OC	Cycloheximide cs 11, Shiga inhibitor 37
COC(=O)C1=C(N)Oc2cc(C)[nH]c(=O)c2C1c1cc(OC)c(OC)c(OC)c1 (centres undefined)	Pf growth 48h 10µM
COc1ccc(NC(=O)c2cn(-c3ccccc3)nc2-c2cc3ccccc3o2)cc1	Pf growth 48h inconclusive
O=C(C1CCN(S(=O)(=O)c2ccc3c(c2)OCCO3)CC1)N1CCc2ccccc21	Pf growth 96h 10.4µM, Pf growth 48h inconclusive
O=C(O)CCCNC(=O)c1cccc(C(=O)NCCCC(=O)O)n1	Pf growth 96h inconclusive
COc1ccccc1C1=NOC(Cn2c(NCCCO)nc3c2c(=O)n(C)c(=O)n3C)C1 (centres undefined)	none
C/C(=N/NC(=O)CNC(=O)c1cccnc1)c1ccc(Cl)cc1	none
CCc1ccc(N2CC(C(=O)OCC(=O)Nc3ccc(C#N)cc3)CC2=O)cc1 (centres undefined)	none (no result: FBPA Giardia inh, NS1 function inh, Cycloheximide cs, Shiga inhibitor)
O=c1[nH]c2ccccc2n1CCCSCCCn1c(=O)[nH]c2ccccc21	Pf growth 96h 9.28µM, Pf growth 48h inconclusive
c1csc(-c2nc(CN3CCSCC3)cs2)c1	Cycloheximide cs 45, Shiga inhibitor 76
COc1ccc(-c2nc3c4ccccc4ccn3c2CN2CCOCC2)cc1OC	Cycloheximide cs 32, Shiga inhibitor 74
CCCN(C(=O)Cn1nc(C)c([N+](=O)[O-])c1C)c1c(N)n(Cc2ccccc2)c(=O)[nH]c1=O	none (no result: FBPA Giardia inh, NS1 function inh, Cycloheximide cs, Shiga inhibitor)
CC(C)[N+](C)(CCOC(=O)C1c2ccccc2Oc2ccccc21)C(C)C	Pf growth 96h 0.0147µM, Pf growth 48h inconclusive
O=C(CNC(=O)N1CC(=O)Nc2ccccc21)Nc1nccs1	none
COc1cc(C)ccc1OCc1cc(C(=O)NC(C)Cn2cncn2)no1 (centres undefined)	Pf growth 96h inconclusive, Cycloheximide cs 65, Shiga inhibitor 81
CSc1ccc(CN(C)CC(=O)NC(C)c2ccccc2)cc1 (centres undefined)	none (no result: NS1 function inh)
N=C(N)SCCCN	none (no result: Pf growth 96h, FBPA Giardia inh, Pf growth 48h, Cycloheximide cs, Shiga inhibitor)
Nc1ccc(N2CCCCCC2)cc1	Pf growth 96h inconclusive, FBPA Giardia inh 11µM, Pf growth 48h 0.41µM
O=c1oc2ccccc2cc1-c1csc(Cc2nc(-c3ccc(Br)cc3)cs2)n1	none
C/C(CC(=O)Nc1cc(Cl)ccc1Cl)=N\NC(=O)COc1cccc(C)c1	none
CCCCCCN(CCCCCC)C(=O)Cc1c(-c2ccc(F)cc2)[nH]c2ccccc12	Pf growth 96h inconclusive, Pf growth 48h 5.9µM (no result: Cycloheximide cs, Shiga inhibitor)
O=C1C(c2ccccc2)=[N+]([O-])c2ccccc21	Pf growth 96h 0.37µM, Pf growth 48h 0.66µM (no result: FBPA Giardia inh, NS1 function inh, Cycloheximide cs, Shiga inhibitor)
COc1ccc(CCN(C)C(=O)c2c(C)noc2C)cc1OC	Pf growth 96h inconclusive (no result: FBPA Giardia inh, NS1 function inh, Cycloheximide cs, Shiga inhibitor)
COc1ccc(CN2CCOCC2)c(C)c1C	none
CCC(=O)Nc1ccc(NCc2ccc(-c3ccccc3)cc2)cc1	Pf growth 96h inconclusive, FBPA Giardia inh inconclusive
CC(=O)OC1CC2C(C)(C)C(=O)[C@@H]3OC3[C@@]2(C)C2CC[C@]3(C)C(=CC(=O)OC3c3ccoc3)[C@]12C (some centres undefined)	none (no result: Pf growth 96h, NS1 function inh, Pf growth 48h, Cycloheximide cs, Shiga inhibitor)
Cc1ccc(C(CCN(Cc2ccccc2)C(=O)c2ccco2)c2ccco2)cc1 (centres undefined)	Pf growth 96h 13µM, Pf growth 48h inconclusive
CN1C(=O)c2cccc3c(S(=O)(=O)Nc4ccccc4F)ccc1c23	none

High-throughput results (PubChem BioAssay)
